# From PubChem BioAssay (NCI)
# Compounds without any hit were thinned out: in the full panel of roughly 83,000, 20% have a hit.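 For each line, cells grew in 96-well plates with the test compound present at a single concentration for 48 hours.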 Unmarked numbers belong to inactive results. Activity calls are given as the source filed them. The calls were made as follows: active = growth percent below 10; inactive = the rest.
# What was measured:
# Assay in all cases: NCI-60 one-dose screen, 48 h (100 = growth as untreated, 0 = no growth, -100 = all killed)
# Details in all cases: 10 µM unless noted
# NCI-H23 lung = system: NCI-H23 lung
# NCI-H226 lung = system: NCI-H226 lung
# NCI-H322M lung = system: NCI-H322M lung
# HOP-62 NSCLC = system: HOP-62 NSCLC
# NCI-H460 lung = system: NCI-H460 lung
# HOP-92 NSCLC = system: HOP-92 NSCLC
# NCI-H522 lung = system: NCI-H522 lung
# A549/ATCC NSCLC = system: A549/ATCC NSCLC
# 786-0 renal = system: 786-0 renal
# COLO 205 colon = system: COLO 205 colon
SMILES,growth (NCI-H23 lung),growth (NCI-H226 lung),growth (NCI-H322M lung),growth (HOP-62 NSCLC),growth (NCI-H460 lung),growth (HOP-92 NSCLC),growth (NCI-H522 lung),growth (A549/ATCC NSCLC),growth (786-0 renal),growth (COLO 205 colon)
COc1cc(C(=O)c2c(-c3ccccc3)oc3c(OC)cccc23)cc(OC)c1OC,23.8%,8.39% (active),46.2%,30%,3.18% (active),-1.18% (active),13.9%,17%,9.22% (active),-15.7% (active)
CCN1CCN(C(=O)[C@]23CC[C@@H](C)[C@H](C)[C@@H]2C2=CC[C@@H]4[C@@]5(C)C/C(=C/c6cccnc6)C(=O)C(C)(C)[C@@H]5CC[C@@]4(C)[C@]2(C)CC3)CC1,34.2%,47.8%,65.7%,44.5%,7.51% (active),56.9%,17.7%,32%,42.4%,11.5%
O=C(Cc1ccc(/C=C/C(=O)c2ncc[nH]2)cc1)Nc1cc(C(F)(F)F)cc(C(F)(F)F)c1,93.9%,103%,96.4%,106%,93.7%,116%,96.6%,81.1%,52.2%,102%
C=CCOC(=O)C1=C(C)N(CC)C(=O)NC1c1c(Cl)n(C)c2ccccc12 (stereo not given),96%,106%,78.8%,103%,99%,68.1%,85.3%,87.6%,95.7%,108%
COc1cccc(Nc2ncnc3cc(NC(=O)CCl)ccc23)c1,-50.9% (active),-48.3% (active),37.5%,-89.8% (active),-72.7% (active),-74.8% (active),-77.4% (active),-27.7% (active),-89.7% (active),-90% (active)
NC1=Nc2cc(OCCCCN3Cc4ccccc4C3)c(OCC3CC3)cc2C12CCCC2,66.9%,37.7%,75.7%,73.2%,23.2%,29.4%,67.3%,67.5%,56.2%,-74.5% (active)
C=C1C(=O)O[C@H]2[C@H]1CC/C(CNC(=O)c1c[nH]c3ccc(F)cc13)=C\CC[C@@]1(C)O[C@@H]21,14.2%,25.9%,82.9%,70.6%,85.7%,-42.3% (active),-73.9% (active),46.6%,-59.5% (active),-78.6% (active)
CC1(C)OB(O)c2cc(-c3nc4ccc5[nH]ncc5c4c4c3CCCC4)ccc21,62.8%,55%,57%,68.2%,34.1%,73.9%,77.9%,56.4%,66.1%,80.9%
C=C1CC[C@@H]2C(C)(C)[C@@H](O)CC[C@@]2(C)[C@@H]1COc1ccc2ccc(=O)oc2c1,75.3%,66.1%,109%,103%,87.8%,86.8%,66.9%,58.7%,89.6%,92%
Cc1ccc(-c2nc(-c3cn(C)c4ncccc34)cs2)cc1,-7.81% [100 µM] (active),-35.3% [100 µM] (active),-32% [100 µM] (active),-63.3% [100 µM] (active),-48.5% [100 µM] (active),-47.2% [100 µM] (active),6.25% [100 µM] (active),7.36% [100 µM] (active),-52.8% [100 µM] (active),-60.5% [100 µM] (active)
CCOC(=O)/C=C1\S/C(=N\Nc2cc(=O)[nH]c3ccccc23)N(c2ccccc2)C1=O,97.9%,95.4%,101%,92.1%,107%,88.8%,96.7%,103%,101%,106%
COc1ccc(C(O)c2cc3c(N)c(C(=O)Nc4cccc(Cl)c4C)sc3nc2C)cc1 (stereo not given),25.5%,54.5%,39.4%,16.2%,-6.01% (active),16.2%,-34.9% (active),10.5%,22.2%,-23% (active)
COc1cccc(/C=C/C(=O)c2cc3c(N)c(C(=O)Nc4cccc5ccccc45)sc3nc2C)c1,28.4%,36.4%,41.1%,25%,-0.349% (active),68.8%,12%,20.3%,3.42% (active),33.9%
CCCCCCCCCCCCCCCCCC1=NC(C)(C)CN1CC(C)O (stereo not given),84.8%,102%,71.4%,85.2%,4.24% (active),43.6%,25.8%,19.1%,83.9%,34%
O=C(N/N=C\c1cccc([N+](=O)[O-])c1)N/N=C/c1cccc([N+](=O)[O-])c1,101%,92.4%,104%,92.9%,107%,105%,98.9%,100%,111%,119%
C[n+]1ccc(CCc2c[nH]c3ccccc23)cc1,102%,109%,93.4%,69.3%,107%,93.9%,81.4%,66.2%,100%,96.8%
CC1(C)N=C(N)N=C(N)N1c1cccc(CCc2ccccc2)c1,21.7%,48.1%,45.8%,45%,16.1%,63.2%,21.4%,24.8%,30.8%,29.5%
COc1ccc2c(c1)CCc1[nH]nc(-c3cc(OC)c(OC)c(OC)c3)c1-2,12.7%,41%,47%,12.9%,3.92% (active),32.8%,-22.3% (active),5.04% (active),3.88% (active),-64.6% (active)
C#Cc1cccc(Nc2nc(C)nc3cc(NC(=O)CCl)ccc23)c1,-55.6% (active),-28.1% (active),-31.3% (active),-84.2% (active),-64.1% (active),-82% (active),-77.5% (active),5.92% (active),-72.5% (active),-78.6% (active)
O=S1(=O)C=C(c2ccccc2)C(c2ccccc2)=C1,60.1%,44.7%,90.8%,54.3%,36.5%,-1.68% (active),-70.7% (active),70.9%,3.9% (active),-88.5% (active)
CC1(C)CC[C@]2(CO)CC[C@]3(C)[C@H](CC[C@@H]4[C@@]5(C)CCCNC(C)(C)[C@@H]5CC[C@]43C)[C@H]2[C@H]1O,88.1%,103%,93.8%,98%,11.7%,83.8%,92.1%,73%,96.7%,0.611% (active)
C=C1C(=O)O[C@H]2[C@H]1CC/C(COC(=O)/C=C\C(=O)NCc1ccc(Cn3c(=O)sn(CCCl)c3=O)cc1)=C\CC[C@@]1(C)O[C@@H]21,86.9%,102%,104%,116%,101%,115%,-64.4% (active),111%,83.4%,34.8%
Cc1nc2sc(C(=O)Nc3cccc(Br)c3C)c(N)c2cc1C(O)c1ccccc1 (stereo not given),18.5%,38.3%,42.2%,21.2%,-0.559% (active),24%,2.97% (active),9.65% (active),15.5%,-51.6% (active)
Cc1ccc(/C=C/C(=O)Nc2ncc(Cc3ccc(F)cc3)s2)o1,75.2%,85.8%,59.4%,55.1%,30.4%,77.8%,38%,49%,66.5%,31.8%
O=C(O)c1ccc(-c2ccc(/C=N/Nc3nc(Nc4ccccc4)nc(N4CCCCC4)n3)o2)cc1,62.2%,92.4%,55.1%,85%,52.8%,35.1%,43%,63.5%,61.5%,83.2%
Cc1ccc(S(=O)(=O)c2nc(-c3ccccc3)oc2Sc2nc3ccccc3s2)cc1,20.9%,48.6%,94%,97.1%,68.1%,73.9%,54.1%,101%,35.3%,102%
